Where “and” joins values, the source holds several entries; their conditions need not be identical. Equal values may be shown once. Calls of active or inactive are those of the source. How the source made its calls: active means hit-call score of the fitted dose curve at least 0.9, where 1 is the maximum; inactive means score below 0.9.
read-out: Monokine induced gamma interferon (MIG), CXCL9 (gene 4283); experiment: BSK_hDFCGF_MIG: BioMAP Diversity Plus: hDFCGF Assay for Monokine induced gamma interferon (MIG) Biomarker Activity (AID 2283063); settings: primary human foreskin fibroblasts; actives raise or lower the signal
Method: BSK_hDFCGF is a cell-based, multiplexed-readout assay that uses foreskin fibroblast, a human skin primary cell, with measurements taken at 24 hours after chemical dosing in a 96-well plate.BSK_hDFCGF_MIG is an assay component measured in the BSK_hDFCGF assay. It measures MIG antibody related to regulation of gene expression using ELISA technology.Data from the assay component BSK_hDFCGF_MIG was analyzed into 1 assay endpoint. This assay endpoint, BSK_hDFCGF_MIG, was analyzed with bidirectional fitting relative to DMSO as the negative control and baseline of activity. Using a type of binding reporter, gain or loss-of-signal activity can be used to understand changes in the signaling as they relate to the gene CXCL9. Furthermore, this assay endpoint can be referred to as a primary readout, because this assay has produced multiple assay endpoints where this one serves a signaling function. To generalize the intended target to other relatable targets, this assay endpoint is annotated to the cytokine intended target family, where the subfamily is chemotactic factor.
The levels of cell surface (or secreted, indicated by the prefix "s") biomarker endpoints were measured by ELISA. Overt cytotoxicity to cells in confluent adherent cultures (all systems other than the BT system) was assessed by measuring total protein levels using sulforhodamine B (SRB) staining in parallel cultures at the time of biomarker measurements, indicated as SRB endpoints. For proliferation assays for adherent cell types, individual cell types are cultured at sub-confluence and relative cell numbers quantified by SRB staining at time points optimized for each system (48 h: 3C and CASM3C systems; 72 h: BT and HDF3CGF systems; 96 h: SAg system). SRB was performed by staining cells with 0.1% SRB after fixation with 10% TCA and reading wells at 560 nm.Viability and proliferation of PBMC (T cells) was quantified by Alamar Blue reduction for the SAg and BT systems. For PBMC viability (referred to as PBMC Cytotoxicity within the assay endpoint names), cells were plated (75,000/well in a 96-well plate) and then chemical samples added for 1 h before addition of activators, SEB and TSST-1 (20 ng/mL final concentration each). Cells were incubated for 90 h. Then, Alamar Blue (20 uL/well) (Invitrogen, Cat DAL1100) was added for 6 h, and the plates were read with a fluorescence microplate reader at 546/580 nm (excitation/emission). For PBMC proliferation, cells were plated and activated as above but incubated for only 16 h prior to addition of Alamar Blue. Plates were read after 6 h.

Row | SMILES | outcome | AC50
1 | CC=CC(=O)C1=C(C)C=CCC1(C)C | inactive | –
2 | CC1(C)[C@H](C=C(Cl)Cl)[C@H]1C(=O)OCc1cccc(Oc2ccccc2)c1 | inactive | –
3 | CCOC(=O)C=Cc1ccccc1 | inactive | –
4 | CC(C)Cc1ccc(C(C)C(=O)O)cc1 (stereo not given) | inactive | –
5 | CCCCCCCCCC(=O)OCC | inactive | –
6 | CCCCN(CCO)CCO | inactive | –
7 | CCn1cc(C(=O)O)c(=O)c2ccc(C)nc21 | inactive | –
8 | C#C[C@]1(O)CC[C@H]2[C@@H]3CCc4cc(O)ccc4[C@H]3CC[C@@]21C | inactive | –
9 | Nc1ccc(N)c([N+](=O)[O-])c1 | inactive | –
10 | O=C(O)C(F)(F)C(F)(F)C(F)(F)C(F)(F)C(F)(F)C(F)(F)C(F)(F)C(F)F | inactive | –
11 | C=C1CC/C=C(\C)CC[C@@H]2[C@@H]1CC2(C)C | – | 33.9 µM (active)
12 | CC(C)(C)c1cccc(O)c1 | inactive | –
13 | CC(=O)OC(C)(C)C1CC=C(C)CC1 (stereo not given) | inactive | –
14 | O=S(=O)(O)C(F)(F)C(F)(F)OC(F)(F)C(F)(F)F | inactive | –
15 | C=C(C)C(N)=O | inactive | –
16 | CC(=O)c1ccc(C)cc1 | inactive | –
17 | CC(=O)CCC=C(C)CCC=C(C)C | inactive | –
18 | CCCCCCCCCCCCS | – | 17 µM (active)
19 | c1ccc(Sc2ccccc2)cc1 | inactive | –
20 | CC(C)(CO)CO | inactive | –

Row | SMILES | outcome | AC50
21 | O=S1(=O)CC(Cl)(Cl)C(Cl)(Cl)C1 | – | 0.794 µM (active)
22 | OCCN1CCOCC1 | inactive | –
23 | C=C(C)C(=O)OCCC(F)(F)C(F)(F)C(F)(F)C(F)(F)C(F)(F)C(F)(F)C(F)(F)C(F)(F)F | inactive | –
24 | CCOC(=O)CCCCCCCCC(=O)OCC | inactive | –
25 | CCCCCCCC1CCCC1=O (stereo not given) | inactive | –
26 | CCCO[Si](OCCC)(OCCC)OCCC | inactive | –
27 | C=C(F)C(=O)OC(C(F)(F)F)C(F)(F)F | inactive | –
28 | c1ccc(OCCOc2ccccc2)cc1 | inactive | –
29 | CC1=CC(C)C(C=O)C(C)C1 (stereo not given) (tested in a mixture with another compound) | inactive | –
30 | OCC(F)(OC(F)(F)C(F)(OC(F)(F)C(F)(F)C(F)(F)F)C(F)(F)F)C(F)(F)F (stereo not given) | – | 2.24 µM (active) and 2.52 µM (active)
31 | C=CC(=O)OCC(CO)(COC(=O)C=C)COC(=O)C=C | – | 0.0177 µM (active)
32 | C[C@]12CC[C@@H]3c4ccc(O)cc4CC[C@H]3[C@@H]1CC[C@@H]2O | inactive | –
33 | CCC(=O)OCC=Cc1ccccc1 | inactive | –
34 | COC(=O)c1ccc(C(=O)OC)cc1 | inactive | –
35 | O=C1OC2(c3ccc(O)cc3Oc3cc(O)ccc32)c2ccccc21 | inactive | –
36 | c1ccc2c(c1)-c1ccc3ccc4cccc5cc-2c1c3c45 | inactive | –
37 | CC(C)CCCC(C)(C)O | inactive | –
38 | CC(=O)OCC=C(C)CCC=C(C)CCC=C(C)C | inactive | –
39 | COc1ccccc1NC(=O)CC(C)=O | inactive | –
40 | O=C(O)C(F)(F)OC(F)(F)C(F)(F)OC(F)(F)C(F)(F)C(F)(F)C(F)(F)F | – | 12 µM (active) and 48.6 µM (active)

From PubChem BioAssay (EPA / NIEHS)
